Data on eight molecules can be found in PubChem BioAssay (NCI).

About 83,000 compounds went through this panel and 20% of them were active in at least one assay; those are over-represented in the sample as a whole.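 A percent growth of 40 corresponds to 60% growth inhibition; 0 means no net growth; -100 means all cells died. Active threshold: below 10.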 Unmarked numbers belong to inactive results. Activity calls are given as the source filed them.

Among the test systems are SR leukemia; RPMI-8226 leukemia; OVCAR-8 ovarian; OVCAR-5 ovarian; OVCAR-4 ovarian; SK-OV-3 ovarian; IGROV1 ovarian; OVCAR-3 ovarian; HS 578T breast; NCI/ADR-RES ovarian; T-47D breast; BT-549 breast; MDA-MB-435 melanoma; SW-620 colon; MCF7 breast; HCT-116 colon; HCC-2998 colon; KM12 colon; MDA-MB-468 breast.
Common to all, as to test: NCI-60 one-dose screen, 48 h (100 = growth as untreated, 0 = no growth, -100 = all killed)
Common to all, as to details: 10 µM unless noted

For `CCOC(=O)C1=C(N)N(c2ccccc2)C2=C(C(=O)CC(C)(C)C2)C1c1ccccc1Cl` (configuration not stated), the growth is 32.5% with SR leukemia; 22.5% with RPMI-8226 leukemia; 83.6% in the assay with OVCAR-8 ovarian; 86.8% with OVCAR-5 ovarian; 74.6% in the assay on OVCAR-4 ovarian; 90.1% with SK-OV-3 ovarian. The growth with IGROV1 ovarian was 92%; with OVCAR-3 ovarian, 62.7%; with HS 578T breast, 93.4%; in the assay on NCI/ADR-RES ovarian, 74%; in the assay with T-47D breast, 52%; in the assay on BT-549 breast it was 78.6%. Further, the growth in the assay with MDA-MB-435 melanoma is 73.1%; with SW-620 colon, 74.6%; with MCF7 breast, 56.5%; with HCT-116 colon it was 41.3%; in the assay on HCC-2998 colon it was 85.6%; with KM12 colon, 58.4%. Besides, the growth in the assay with MDA-MB-468 breast was 50.2%.

For the molecule `CC12CC[C@@H]3[C@]4(C)COC(c5c(F)cccc5F)O[C@@H]4CC[C@@]3(C)[C@@H]1CC(C1=CCOC1=O)O2` (some centres not stated), the growth in the assay with SR leukemia is 55.6%; in the assay with RPMI-8226 leukemia it was 40.4%; in the assay on OVCAR-8 ovarian, 59.8%; with OVCAR-5 ovarian, 85.6%; in the assay on OVCAR-4 ovarian it was 70.1%; in the assay on SK-OV-3 ovarian, 77.2%. Further, the growth in the assay on IGROV1 ovarian is 79.1%; in the assay on OVCAR-3 ovarian, 88.1%; in the assay on HS 578T breast, 81.2%; with NCI/ADR-RES ovarian it was 59%; in the assay on T-47D breast it was 55%; in the assay with BT-549 breast, 48.3%. Besides, the growth with MDA-MB-435 melanoma is 86.1%; in the assay with SW-620 colon, 100%; in the assay on MCF7 breast, 58.4%; in the assay with HCT-116 colon, 49.1%; in the assay with HCC-2998 colon, 76.7%; in the assay with KM12 colon it was 72.6%. In the assay on MDA-MB-468 breast, the growth is 52.1%.

For `Cn1cc(-c2nc(N)nnc2-c2c[nH]c3ccc(F)cc23)c2cc(Br)cnc21`, the growth in the assay with SR leukemia was 3.88% (active); with RPMI-8226 leukemia, -6.78% (active); in the assay with OVCAR-8 ovarian, 0.188% (active); in the assay with OVCAR-5 ovarian, 14.9%; in the assay with OVCAR-4 ovarian it was 29.8%; in the assay with SK-OV-3 ovarian, 19.8%. The growth is 15.8% in the assay on IGROV1 ovarian; -33.2% (active) with OVCAR-3 ovarian; 35.8% in the assay on HS 578T breast; 0.236% (active) in the assay on NCI/ADR-RES ovarian; 43.5% with T-47D breast; -42.4% (active) in the assay on BT-549 breast. Further, the growth is -39.4% (active) with MDA-MB-435 melanoma; 17.2% in the assay on SW-620 colon; 4.55% (active) in the assay with MCF7 breast; -14.8% (active) with HCT-116 colon; -40.9% (active) with HCC-2998 colon; -21.7% (active) in the assay on KM12 colon. Besides, the growth with MDA-MB-468 breast is -20.2% (active).

`COC(OC)C1=C(C)OC(N)=C(C#N)C12C(=O)Nc1ccccc12` (configuration not stated): the growth was 73% with SR leukemia; 94.3% in the assay with RPMI-8226 leukemia; 91.9% with OVCAR-8 ovarian; 112% with OVCAR-5 ovarian; 101% with OVCAR-4 ovarian; 111% in the assay on SK-OV-3 ovarian. The growth in the assay on IGROV1 ovarian was 92%; with OVCAR-3 ovarian, 101%; in the assay with HS 578T breast, 95.4%; with NCI/ADR-RES ovarian, 99.2%; in the assay on T-47D breast it was 100%; with BT-549 breast it was 123%. Besides, the growth was 94.8% in the assay on MDA-MB-435 melanoma; 85.5% in the assay on SW-620 colon; 60.7% in the assay on MCF7 breast; 100% with HCT-116 colon; 106% with HCC-2998 colon; 95.3% with KM12 colon. Also, the growth in the assay on MDA-MB-468 breast is 85.9%.

Take `C#CCOc1ccc(/C=N/Nc2nc(-c3cc4cc(OC)ccc4oc3=O)cs2)cc1OC`: the growth was 34.7% in the assay on SR leukemia; 50.9% in the assay with RPMI-8226 leukemia; 50.8% in the assay on OVCAR-8 ovarian; 47% in the assay with OVCAR-5 ovarian; 40.7% with OVCAR-4 ovarian; 71% in the assay on SK-OV-3 ovarian. Moreover, the growth in the assay with IGROV1 ovarian is 81%; in the assay with OVCAR-3 ovarian, 63.5%; in the assay with HS 578T breast, 68.1%; in the assay on NCI/ADR-RES ovarian, 50.5%; in the assay on T-47D breast it was 51.8%; with BT-549 breast it was 54.1%. In addition, the growth in the assay with MDA-MB-435 melanoma was 63.9%; with SW-620 colon, 39.7%; in the assay on MCF7 breast it was 57.3%; in the assay on HCT-116 colon, 46.4%; with HCC-2998 colon, 84.4%; in the assay on KM12 colon it was 50.3%. Also, the growth in the assay with MDA-MB-468 breast is 42.9%.

As for `Clc1cccc(-c2ccc(OCCCN3CCN(c4ccncc4)CC3)cc2)c1`, the growth in the assay with SR leukemia was -38.5% (active); in the assay with RPMI-8226 leukemia, -39.1% (active); with OVCAR-8 ovarian, 37.9%; in the assay with OVCAR-5 ovarian it was 69.7%; in the assay on OVCAR-4 ovarian it was 38.2%; with SK-OV-3 ovarian, 30.1%. Besides, the growth in the assay with IGROV1 ovarian is 49.6%; with OVCAR-3 ovarian it was 0.45% (active); in the assay on HS 578T breast, -2.27% (active); with NCI/ADR-RES ovarian it was 5.66% (active); in the assay on T-47D breast it was -37.5% (active); in the assay with BT-549 breast, 20.4%. Also, the growth was -51.6% (active) in the assay on MDA-MB-435 melanoma; -66.2% (active) in the assay on SW-620 colon; -61.4% (active) in the assay on MCF7 breast; -76.7% (active) in the assay on HCT-116 colon; -91.5% (active) in the assay on HCC-2998 colon; -43.8% (active) with KM12 colon. In addition, in the assay with MDA-MB-468 breast, the growth is -62.3% (active).

Turning to `CN(C)c1nc(NCCNS(=O)(=O)c2ccc(C3=Nc4c(N)nc(N)nc4NC(c4ccc(Cl)cc4)C3)cc2)nc(Nc2ccc(F)cc2)n1` (configuration not stated), the growth in the assay on SR leukemia was 0.305% (active); with RPMI-8226 leukemia, -2.32% (active); in the assay on OVCAR-8 ovarian, 46.2%; with OVCAR-5 ovarian it was 72.6%; in the assay on OVCAR-4 ovarian it was 45.6%; with SK-OV-3 ovarian, 90.3%. Also, the growth was 51.5% with IGROV1 ovarian; 51.9% in the assay with OVCAR-3 ovarian; 56.3% with HS 578T breast; 94.4% in the assay on NCI/ADR-RES ovarian; 33.8% in the assay on T-47D breast; 15.4% with BT-549 breast. For the same molecule, the growth was 32.3% with MDA-MB-435 melanoma; 33.4% in the assay on SW-620 colon; 2.35% (active) in the assay with MCF7 breast; 15.3% in the assay with HCT-116 colon; -0.0718% (active) in the assay on HCC-2998 colon; 19.4% with KM12 colon. In addition, the growth in the assay with MDA-MB-468 breast was -35.5% (active).

Take `COc1cc2c(c(OC)c1OC)C(=O)CC(c1cccc(NC(=O)[C@@H](N)CC(C)C)c1)O2` (some centres not stated): the growth in the assay on SR leukemia is 66.9%; with RPMI-8226 leukemia, 108%; in the assay on OVCAR-8 ovarian, 94.9%; in the assay on OVCAR-5 ovarian, 112%; in the assay with OVCAR-4 ovarian, 102%; with SK-OV-3 ovarian, 109%. In addition, the growth in the assay with IGROV1 ovarian was 107%; in the assay with OVCAR-3 ovarian, 97.9%; in the assay with HS 578T breast it was 88.4%; in the assay with NCI/ADR-RES ovarian it was 99.8%; in the assay with T-47D breast it was 86%; in the assay with BT-549 breast it was 94.3%. Also, the growth in the assay on MDA-MB-435 melanoma is 91.2%; in the assay with SW-620 colon it was 107%; in the assay with MCF7 breast, 86.8%; in the assay with HCT-116 colon, 101%; with HCC-2998 colon, 117%; with KM12 colon, 97.2%. Moreover, the growth in the assay on MDA-MB-468 breast is 89.3%.
